# Source: PubChem BioAssay AID435019 (Southern Research Specialized Biocontainment Screening …, 2010)
# Screen size: about 2,300 compounds; about 1,200 (52%) were called active. The set was probably picked from earlier hits. Some of the results follow. Measured potencies and affinities stand elsewhere. Unmarked numbers belong to inactive results. The rule behind the calls is not given here.
# Assay: mammalian cell cytotoxicity, dose response, cytotoxicity control for M. tuberculosis inhibitor project (AID 435019);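 note: 0% = background wells and 100% = vehicle-treated cells; lower values mean fewer viable cells so more cytotoxicity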
# Conditions: cytotoxicity counter-screen; series mostly up to 40 µM; viability: at the top concentration
row,Compound,viability
1,CCOC(=O)c1ccc(N2CC(O)=C(c3nc4ccccc4c(=O)[nH]3)C2=N)cc1,94.1%
2,O=C(CSc1nn(-c2ccc(F)cc2)c(=S)s1)NCC1CCCO1 (configuration not stated),92.4%
3,Cc1nn(-c2ccccc2)c(Cl)c1/C=N/NC(=O)c1ccc(CNc2ccccc2)o1,96.3%
4,Cc1ccc(C(=O)CCC(=O)OCC(=O)Nc2c(C)nn(-c3ccccc3)c2C)cc1,101%
5,CCOC(=O)C(/C=C(\C#N)C(=O)OCC)=C(/N)N1CCN(c2ccc(Cl)cc2)CC1,90.8%
6,CCN1CCN(c2oc(COc3ccc(-c4ccccc4)cc3)nc2C#N)CC1,81.5%
7,Clc1ccc(-c2cc3ccccc3nc2N2CCCC2)cc1,85.9%
8,O=C1C2C(C(=O)N1/N=C/c1ccc([N+](=O)[O-])o1)C1C=CC2C12CC2 (configuration not stated),99%
9,COC(=O)CSc1nnc(-c2sc3cc(OC)ccc3c2Cl)n1C,102%
10,CNC(=O)COC(=O)c1ccc(-c2nc3ccccc3s2)s1,87.3%
11,CNC(=O)c1csc(-c2ccc(Cl)cc2)n1,84.6%
12,COc1ccc(COC(=O)CCNC(=O)c2ccc(Cl)cc2)cc1,97.3%
13,C/C(=N\Nc1ccc(Cl)c(Cl)c1)c1ccc(-n2ccnc2)cc1,87.4%
14,CNc1ncnc2c1ncn2[C@@H]1O[C@H](CO)[C@@H](O)[C@H]1O,119%
15,O=C(CCSc1ccccn1)c1ccccc1,90.3%
16,O=C(OCC#CCSc1nnc(-c2cccc3ccccc23)o1)c1cccs1,86.7%
17,O=C(CCC(=O)NC1CCCCCCC1)Nc1nnc(C(F)(F)F)s1,86.1%
18,CCOc1ccc(NC(=S)NC23CN4CN(CN(C4)C2)C3)cc1,96.7%
19,COc1ccc(S(=O)(=O)N(C)CC(=O)NCCCn2ccnc2)cc1Cl,95.1%
20,CCCOc1ccc(N2CC(C(=O)Nc3ccccn3)CC2=O)cc1 (configuration not stated),97.3%
21,Nc1ccc(S(=O)(=O)Nc2cnc3ccccc3n2)cc1,100%
22,CCOc1ccc(N2C(=O)CS/C2=C(\C(Cl)=C(Cl)Cl)[N+](=O)[O-])cc1,98.2%

row,Compound,viability
1,COc1ccc(C(=O)Cn2nc(CNc3ccc(Br)cc3)[n+]3c2CCCCC3)cc1,97.4%
2,CCc1nnc(NS(=O)(=O)c2ccc(N/C=C\C(=O)c3cccc(OC)c3)cc2)s1,81.3%
3,COc1ccc(C2CC2/C(C)=N/OC(=O)c2ccc(F)cc2)cc1 (configuration not stated),107%
4,CCCCCC(=O)Nc1cccc2ccccc12,93.4%
5,COc1cc(N=Nc2ccc3ccccc3c2)ccc1O,81%
6,CCOc1cccc2cc(C(=O)Nc3nccs3)c(=O)oc12,101%
7,O=C(O)Cc1cnc[nH]1,91.7%
8,O=C(CCl)c1ccc2c(c1)CCN2C(=O)C1CCCCC1,82.9%
9,C(=C\c1ccccc1)/C=N/Nc1nc2ccccc2s1,83.8%
10,COc1ccccc1/C=C/C1=NC(=C\C=C/c2ccccc2)/C(=O)O1,94.2%
11,COc1ccc(C2CC(=O)C3=C(C2)NC(C)=C(C#N)C3c2ccc(N(C)C)cc2)cc1 (configuration not stated),84.2%
12,CCOc1ccc(N=CC2=C(O)CC(c3ccco3)CC2=O)cc1 (configuration not stated),101%
13,CCCCCCc1cc2cc(C(=O)NCc3ccccc3)c(=N)oc2cc1O,96%
14,Nc1c(C(=O)Nc2ccc(Br)cc2)sc2nc(-c3ccco3)ccc12,90.5%
15,Cc1ccc(NC2Sc3ccccc3NC2=O)cc1Cl (configuration not stated),83.3%
16,O=C(C[n+]1ccccc1)NNc1ccccc1,102%
17,CN(C)C(=O)c1ccc(NC(=O)COC(=O)c2cc3c(s2)CCCCC3)cc1,94.3%
18,Cc1ccc(NC(=O)COC(=O)c2ccc(=O)n(Cc3ccccc3)n2)cc1F,99.3%
19,COc1ccc(C(=O)COC(=O)[C@H](C)Nc2ccc(C(F)(F)F)cc2[N+](=O)[O-])cc1,97.9%
20,COC(=O)c1ccc(Cn2cc(C(F)(F)F)cc([N+](=O)[O-])c2=O)cc1,101%
21,CCOC(=O)CSc1nsc(SCC(=O)OCC)c1C#N,96.2%
22,CCOc1ccc(N=c2scc(-c3ccccc3)n2CCO)cc1,96%

row,Compound,viability
1,Oc1ccc2cc(Br)ccc2c1CN1CCCC1,84.9%
2,CSc1cc(-c2ccncc2)nc(-c2ccc(Cl)cc2)c1,84.4%
3,Cc1ccnc(NC(=O)CCc2c[nH]c3ccccc23)c1,82.8%
4,Cn1ccc(=Nc2ccc(NC(=O)c3ccc(N=c4ccn(C)c5ccc([N+](=O)[O-])cc45)cc3)cc2)cc1,90.8%
5,CCOC(=O)C1CCCN(c2ncnc3c2cnn3-c2ccc(OC)cc2)C1 (configuration not stated),98.5%
6,COc1ccc(-c2nnc(SCC(=O)N3CCc4ccccc4C3)o2)cc1,85.6%
7,CCOC(=O)N1CCN=C1SCc1ccc(C(F)(F)F)cc1,94.8%
8,COc1ccc(-c2nnc(NC(=O)c3ccc([N+](=O)[O-])o3)o2)c(OC)c1,82.6%
9,O=[N+]([O-])c1ccc(-n2cnc3ccccc32)c([N+](=O)[O-])c1,95%
10,Cc1ccc(S(=O)(=O)N(C)c2ccc(OCC(=O)OCc3ccc(C#N)cc3)cc2)cc1,95.1%
11,CC(/C=C/c1ccccc1)=N\NC(N)=S,93.2%
12,CC1CCC/C(=N\NC(=S)Nc2ccccc2)C1 (configuration not stated),88.5%
13,O=C(OCCN1C(=O)c2ccccc2C1=O)c1cc2ccccc2o1,99.3%
14,CCN(CC)S(=O)(=O)c1ccc(/C=C/C(=O)OCC#N)cc1,91.9%
15,Cc1ccnc(N2CCC(C(=O)Nc3cccc(C(F)(F)F)c3)CC2)n1,84.4%
16,CCOC(=O)c1c(/N=C/N(C)C)sc(/C=N/Nc2ccccc2)c1-c1ccccc1Cl,83.2%
17,CCOC(=O)NNc1ccccc1,101%
18,COC(=O)C1C2c3ccccc3OC1(C)N=c1s/c(=C/c3cnn(C)c3C)c(=O)n12 (configuration not stated),96.6%
19,CCc1cc2c(=O)c(-c3cnn(-c4ccccc4)c3)c(C)oc2c(CN2CCCCC2)c1O,93.9%
20,CC(NC(=O)c1ccccc1Br)C1CC2CCC1C2 (configuration not stated),91.3%
21,O=C(OCc1nc2ccccc2s1)c1ccc(Br)o1,93%
22,Cc1cc(/C=C/C(=O)O)c(C)n1-c1ccc(Cl)cc1,95.7%

row,Compound,viability
1,CNc1cccccc1=S,90.6%
2,NC(=O)CSc1nnc(COc2ccc3ccccc3c2)o1,92.6%
3,COc1ccc2c(c1)CCc1c(C(=O)Nc3c(C)n(C)n(-c4ccccc4)c3=O)noc1-2,91.4%
4,Cc1c(O)c(=O)n(-c2ccccc2)n1C,99.9%
5,CC(C)(C)c1ccc(C(=O)CSc2n[nH]c(=O)[nH]c2=O)cc1,90.6%
6,Cc1ccccc1Cn1ccc(=NCc2ccccc2)cc1,94.5%
7,CC(=O)n1cc(/C=C2/N=C(c3ccccc3)OC2=O)c2ccccc21,87.7%
8,O=C(CN1CCCCC1)Nc1nnc(-c2ccc([N+](=O)[O-])cc2)s1,84.5%
9,Cc1ccc(NC(=O)Cc2ccc(-c3ccccc3)cc2)nc1,92.4%
10,CSc1cccc(NC(=O)CCS(=O)(=O)c2cccc3nonc23)c1,92.1%
11,COC(=O)c1ccc(-n2cnc3ccccc32)nc1,85%
12,COc1ccc(N2CCN(C(=O)c3ccc(CNc4c(N5CCOCC5)c(=O)c4=O)cc3)CC2)cc1,94.8%
13,CN(C)c1ccc(/C=C2\N=C(C(C)(C)C)OC2=O)cc1,92%
14,CCC(C)N1CCC2(CC1)N=c1c(c3c4c5c(C)c(O)c3c(O)c1=NC(=O)C(C)=CC=C[C@H](C)[C@H](O)[C@@H](C)[C@@H](O)[C@@H](C)[C@H](OC(C)=O)[C@H](C)[C@@H](OC)C=CO[C@@](C)(O5)C4=O)N2 (some centres not stated),85.8%
15,Cc1c2c(nc3ccccc13)CCC(C)C2 (configuration not stated),90.5%
16,O=C1C(c2ccccc2)=[N+]([O-])c2ccccc21,88.2%
17,COc1ccc(C2CC(=O)c3cnc(Nc4cc(C)cc(C)c4)nc3C2)cc1 (configuration not stated),89.3%
18,COc1ccc(NC(=O)CSC2CCCCC2)cc1,105%
19,O=C(N/N=C/c1c(F)c(F)c(F)c(F)c1F)c1cccc(S(=O)(=O)N2CCOCC2)c1,84.2%
20,COc1ccc(NC(=O)c2oc3ccc(S(=O)(=O)N4CCOCC4)cc3c2C)cc1,98.4%
21,COc1cc2cc(C(c3nnnn3C(C)(C)C)N3CCc4ccccc43)c(=O)[nH]c2cc1OC (configuration not stated),87.3%
22,COc1ccc(C2=NC(=O)/C(=C\c3cc(OC)c(OC)c(OC)c3)O2)cc1,97.4%

row,Compound,viability
1,CCCCOC(=O)c1ccc(NC(=S)NC(=O)c2c(Br)c(C)nn2C)cc1,100%
2,CN(CCO)c1cc(Sc2nc3ccccc3s2)c2nonc2c1[N+](=O)[O-],88.1%
3,CCCSC1=C(C#N)C(c2ccc(Cl)cc2Cl)CC(=O)N1 (configuration not stated),87.4%
4,CN(C(=O)COC(=O)/C=C/c1ccc(Cl)c(Cl)c1)c1c(N)n(Cc2ccccc2)c(=O)[nH]c1=O,101%
5,C=CCOc1c(Br)cc(CNc2nccs2)cc1OC,80.1%
6,O=C(CCc1nnc(CCCc2ccccc2)o1)NCCCC1CCCC1,93.3%
7,COc1ccc(N/C=C(\C2OC(=O)c3ccccc32)[N+](=O)[O-])cc1 (configuration not stated),103%
8,COc1ccc(N=N/C(=C\O)C(=O)c2cccs2)cc1,101%
9,Cc1nc(SCC(=O)Nc2ccc(OCc3ccccc3)cc2)n[nH]1,91.9%
10,C=CCc1cccc2cc(C(=O)OCC(=O)c3ccccc3)c(=O)oc12,104%
11,Cn1ccnc1C(=O)C1CCCN(Cc2cn[nH]c2-c2ccc(-c3ccccc3)cc2)C1 (configuration not stated),86.1%
12,CC(=O)c1cccc(Nc2nc(-c3cccnc3)cs2)c1,81%
13,O=C(OCc1csc(Nc2ccccc2)n1)c1ccc(Cl)cc1,90.1%
14,O=C(/C=C/c1ccc([N+](=O)[O-])cc1)NC1CC2CCC1C2 (configuration not stated),89%
15,CC(C)Oc1ccc(C(=O)N/N=C/c2ccc(-c3ccc(S(=O)(=O)Nc4ncccn4)cc3)o2)cc1,87%
16,O=C(c1ccc([N+](=O)[O-])s1)N1CCN(c2ccc(C(F)(F)F)cn2)CC1,90%
17,O=c1[nH]c(CN2CC=C(c3ccccc3)CC2)nc2cc(C(F)(F)F)ccc12,107%
18,CC(C)CNC(=S)NC(=O)c1csc([N+](=O)[O-])c1,96.9%
19,O=C(Nc1cc(C(F)(F)F)ccc1Cl)C(Sc1cccc[n+]1[O-])c1ccccc1 (configuration not stated),85.9%
